Among all 360,000 compounds or so, about 1,300 (0.36%) were called active. Rule as the data show it: active = inhibition above about 19%; inactive = the rest. This excerpt belongs to a sample that is enriched for actives.

This assay has as its system T-cell receptor (TCR). Put plainly: inhibitors of human TCR-CD3 interaction, primary screen, biochemical, fluorescence, TAMRA-labeled TCR probe (AID 651800).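 Also: recombinant mutant TCR 2C K166C tagged with TAMRA read by polarization; 0% = receptor in buffer alone and 100% = receptor with positive control.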 As to conditions: at 9.4 µM, hits give high values.
For orientation: inhibition means the change of the read-out against control, counted positive when it falls. As for `C=CCN=C1NC(c2cccc(C(F)(F)F)c2)C(C(=O)OC)=C(C)N1C` (centres undefined), the inhibition was -6.24% (inactive).
With `CC1=CC(C)(C)NC(=S)N1NC(=O)c1ccccc1Cl`, the inhibition is -4.79% (inactive).
In the case of `C[C@H](CO)N1C[C@H](C)[C@@H](CN(C)C(=O)Nc2ccccc2F)OCc2cn(nn2)CCCC1=O`, the inhibition was 4.97% (inactive).
In the case of `CC(=O)C1=C(C)N(Cc2ccc(Cl)cc2)C(=S)NC1c1ccc(F)cc1` (centres undefined) it was 3.88% (inactive); in that of `COC(=O)Cc1nnn2c1[C@H](C)[C@@H](OC)c1cc(Br)ccc1-2`, -3.71% (inactive).
Then `O=C1C(Cc2ccc(O)cc2)NC(=S)N1Cc1ccccc1` (centres undefined), with 25.9% (active); and `Nc1[nH]c(C(=O)c2ccccc2)c(-c2ccc(Cl)cc2Cl)c1C(=O)c1ccccc1`, with 4.17% (inactive).
Then `N#Cc1ccc(-c2nc3cc(C#N)c(C#N)cc3nc2-c2ccccc2)cc1C#N`, with 10.9% (inactive); and `Nc1nc2c(ncn2[C@@H]2O[C@H](C(=O)N[C@@H](Cc3ccccc3)C(=O)NCc3ccccc3)[C@@H](O)[C@H]2O)c(=O)[nH]1`, with -1.96% (inactive).
As to `Cc1ncc(CO)c(/C=N/NC(=O)c2cccc(S(=O)(=O)N3CCCC3)c2)c1O`, the inhibition is 27.1% (active).
As to `CNC(=S)NNC(=O)c1ccc(N(C)C)cc1`, the inhibition is 5.64% (inactive).
In the case of `COc1ccc2c(-c3ccccc3)cc(SCC(=O)N(C)C3CCS(=O)(=O)C3)nc2c1` (centres undefined) it was 1.46% (inactive).
For `CC(=O)C1=C(C)N(Cc2ccccc2)C(=S)NC1c1cccc(Br)c1` (centres undefined), the inhibition was -1.04% (inactive).
Consider `CC(c1ccccc1)n1c(NCCCn2ccnc2)nc2c1c(=O)[nH]c(=O)n2C` (centres undefined), for which the inhibition was 5.62% (inactive).
On to `CC(C)CNc1cccc2c1S(=O)(=O)N[C@H](CC(C)C)CO2`, for which the inhibition was -1.27% (inactive).
In the case of `O=C(Cn1cnc2ccccc21)N/N=C/c1ccco1`, the inhibition was 3.99% (inactive).
With `COc1cccc(-c2cc(CNC(=O)[C@@H](Cc3ccccc3)NC(=O)[C@H]3O[C@@H](n4cnc(C(N)=O)n4)[C@H](O)[C@@H]3O)no2)c1`, the inhibition is 0.79% (inactive).
In the case of `CC1CCCN(c2cccc3c2S(=O)(=O)N(Cc2ccc(F)cc2)[C@@H](C)[C@H](c2ccccc2)O3)C1` (some centres undefined) it was -3.78% (inactive); in that of `CCOc1ccccc1C(=O)N1CCC[C@@H]1C(=O)N1CCC[C@H]1C(=O)NCc1ccccc1`, -2.28% (inactive); in that of `CCCC1OC23CCCCC2C(C#N)(C#N)C1(C#N)C(=N)O3` (centres undefined), 24.9% (active).
Regarding `C=CC1=C(C(=O)O)N2C(=O)[C@@H](NC(=O)/C(=N/OCC(=O)O)c3csc(N)n3)[C@H]2SC1`, the inhibition was 25.6% (active).
For `NS(=O)(=O)c1ccc(NC(=O)COC(=O)c2c3c(nc4ccccc24)/C(=C\c2ccc4c(c2)OCO4)CCC3)cc1`, the inhibition is 50.3% (active).
`Cc1nc(NC(=O)C(C)(C)C)sc1[N+](=O)[O-]`: the inhibition is -8.33% (inactive).
On to `CC(=O)NCc1ccc(S(=O)(=O)NC2CCN(Cc3ccccc3)CC2)cc1`, for which the inhibition was 0.98% (inactive).
Then `CCOC(=O)CNC(=O)N(C)[C@H]1C[C@H]2c3[nH]c4c(-c5ccc6c(c5)OCO6)cccc4c3CCN2C(=O)[C@H]1[C@H](C)O`, with -3.41% (inactive); and `CC1(C)CC(=O)C=C(NCCN2CCNCC2)C1`, with 5.49% (inactive); and `CCC(=O)NC(=S)Nc1ccc(NC(=O)c2ccco2)c(Cl)c1`, with 27.1% (active).
In the case of `COc1cc(OC)cc(C(=O)N[C@H](C(=O)Nc2nc3ccccc3[nH]2)C(C)C)c1`, the inhibition was -1.15% (inactive).
Consider `C#CCOCCOCCOCCNc1nc(N2CCN(C(=O)C([C@@H](C)CC)n3cc(C(N)COC(=O)C(F)(F)F)nn3)CC2)nc(N2CCN(C(=O)[C@H](Cc3ccc(O)cc3)n3cc(C(N)[C@H](C)CC)nn3)CC2)n1` (some centres undefined), for which the inhibition was 1.55% (inactive).
Take `O=C(Nc1c(Cl)c(C2CC2)nn1-c1ccccc1)C(Cl)(Cl)Cl`: the inhibition was 4.25% (inactive).
As for `COC(=O)[C@]12C[C@H](CC(=O)N3CCN(C(=O)C4CC4)CC3)C(=O)N(Cc3ccc4c(c3)OCO4)C1=C[C@H](C(C)(C)C)O[C@@H]2C`, the inhibition is 3.03% (inactive).
As for `CCCCNc1cccc2c1S(=O)(=O)N[C@@H](C)CO2`, the inhibition is 2.35% (inactive).
With `COC(=O)[C@]1(Cc2ccccc2)NC=C(C(=O)c2ccccc2)[C@@H]1c1cccc(OC)c1`, the inhibition was -0.52% (inactive).
As to `COc1cccc(NC(=O)N(C)C[C@@H]2OCc3cn(nn3)CCCC(=O)N([C@@H](C)CO)C[C@H]2C)c1`, the inhibition is -4.37% (inactive).
In the case of `CCCCCCCCN1C(=O)[C@@H](CC(=O)N2CCN(C(=O)OCC)CC2)C[C@@]2(C(=O)OC)C1=C[C@H](C1CCCC1)O[C@@H]2C`, the inhibition was 6.64% (inactive).
Consider `NC1=CC(=O)C(=O)c2cccnc21`, for which the inhibition is 23.6% (active).
Regarding `COc1ccccc1C(=O)c1ccccc1C(=O)c1ccccc1`, the inhibition was -2.38% (inactive).
`Cc1ccc(-c2nn(-c3ccccc3)cc2/C=C/C(=O)Nc2cccc(S(N)(=O)=O)c2)cc1`: the inhibition is 83.6% (active).
As to `Nc1ccn([C@@H]2O[C@H](C(=O)N[C@H]3CCCCNC3=O)[C@@H](O)[C@H]2O)c(=O)n1`, the inhibition was 1.09% (inactive).
As for `Cc1ccc2nc(CN(C)C(=O)[C@@H](Cc3ccccc3)NC(=O)[C@H]3O[C@@H](n4ccc(=O)[nH]c4=O)[C@H](O)[C@@H]3O)[nH]c2c1`, the inhibition is 3.29% (inactive).
Regarding `Cc1ccc(C)c(NC(=O)CN(C)C(=O)COc2ccc3ccccc3c2)c1`, the inhibition is -2.17% (inactive).
For `COC(=O)C1=C(C)N(Cc2cccc(C(F)(F)F)c2)C(=NCc2ccccc2)NC1c1ccc(Cl)cc1` (centres undefined), the inhibition is 7.39% (inactive).
Regarding `CCOc1cc(/C=N/NC(=O)c2cccc(S(=O)(=O)N3CCOCC3)c2)ccc1OCC(=O)N(C)C`, the inhibition is -6.38% (inactive).
Then `CN1C(=O)CN2CCc3ccccc3C2c2cc(Cl)ccc21` (centres undefined), with -2.81% (inactive).
For `COc1cccc(CNC(=O)[C@H]2CCCN2C(=O)[C@H]2CCCN2C(=O)c2ccc(F)cc2)c1`, the inhibition was 5.75% (inactive).
In the case of `CCCCCCCCN1C(=O)[C@@H](CC(=O)NCCCC)C[C@@]2(C(=O)OC)C1=C[C@H](C(C)(C)C)O[C@@H]2C`, the inhibition is 4.32% (inactive).
Regarding `O=C(Nc1cccc(-c2nc3ccccc3[nH]2)c1)c1ccc(C(=O)Nc2cccc(-c3nc4ccccc4[nH]3)c2)cc1`, the inhibition was 26.7% (active).
In the case of `O=C(/C=C/c1cn(-c2ccccc2)nc1-c1ccc2c(c1)OCCO2)NCCCN1CCOCC1` it was -3.23% (inactive); in that of `CC1CCN(C(=O)c2ncn3c2C(=O)N[C@@H](C)C3)CC1`, 3.49% (inactive); in that of `N#Cc1ccc(OCCCN2CCC(C(O)(c3ccccc3)c3ccccc3)CC2)c(F)c1`, -1.37% (inactive).
On to `Cc1ccc(NC(=O)C(=O)NCc2ccc(/C=N/NC(=O)c3c(C)nc4cc(C)ccn34)o2)cc1`, for which the inhibition was 5.69% (inactive).
With `Oc1ccc(N=Cc2c(O)ccc3ccccc23)cc1`, the inhibition was 44.6% (active).
In the case of `O=[N+]([O-])c1ccc(C=Nc2ccc(Cl)cc2Cl)s1` it was -1.69% (inactive).
For `Cc1ccc(C)c(CN2CCC(CNC(=O)C3CCCN(c4ncnc5c4nc4n5CCCCC4)C3)CC2)c1` (centres undefined), the inhibition is -2.34% (inactive).
For `Nc1ncnc2c1ncn2C1OC(CO)CC1O` (centres undefined), the inhibition was -7.35% (inactive).
As to `CC(=O)N1c2ccccc2N(Cc2ccc([N+](=O)[O-])cc2)C(=O)C1(C)C`, the inhibition was -3% (inactive).
Turning to `O=c1[nH]c(-c2ccccc2)cn1C1CCN(Cc2ccc(-c3nc4ccc(F)cc4nc3-c3ccccc3)cc2)CC1`, the inhibition was 12% (inactive).
For the molecule `CC(=O)c1ccc(S(=O)(=O)NCC2CCN(C(=O)C(=O)c3cccs3)CC2)cc1`, the inhibition is -11.4% (inactive).
In the case of `O=C(NCC(O)c1nc2ccccc2[nH]1)c1ccc(Br)cc1` (centres undefined) it was 4.63% (inactive); in that of `O=[N+]([O-])c1cc(Cl)cc(/C=N/NC(=S)Nc2cc(S(=O)(=O)N3CCOCC3)ccc2Cl)c1O`, 41.3% (active); in that of `COC(=O)[C@]12C[C@H](CC(=O)NCCC(C)C)C(=O)N(CCc3ccc(OC)c(OC)c3)C1=C[C@H](C(C)(C)C)O[C@@H]2C`, -1.41% (inactive).
Take `CNC(=S)NNC(=O)c1oc2nc(-c3ccccc3)cc(-c3ccco3)c2c1N`: the inhibition is 59.3% (active).
Turning to `Cc1ccc(-c2nn(-c3ccccc3)cc2C(=O)Nc2cccc(S(=O)(=O)N3CCOCC3)c2)cc1`, the inhibition is 2.85% (inactive).
`CCOc1ccc(-n2c(O)c(/C=N/Nc3nnc(C)c(=O)[nH]3)c3ccccc3c2=O)cc1`: the inhibition was 43.9% (active).
As to `Cc1cccc(NS(=O)(=O)c2cccc(C(=O)NNC(=O)c3ccccc3O)c2)c1`, the inhibition was 16.2% (inactive).
With `CCOC(=O)c1ccc(NC(=O)CNC(=O)c2ccco2)cc1`, the inhibition is -5.65% (inactive).
Turning to `CN[C@H]1C[C@H]2c3[nH]c4c(-c5ccccc5)cccc4c3CCN2C(=O)[C@H]1[C@H](C)O`, the inhibition was 2.21% (inactive).
As to `CCOC(=O)/C=C/c1ccccc1O`, the inhibition was 0.35% (inactive).
For the molecule `O=C(NCC1CCCO1)C(C(=O)c1ccccc1)n1cc(Cl)ccc1=O` (centres undefined), the inhibition was 4.24% (inactive).
With `CCN(CC)CCCC(C)n1c2nc(=O)[nH]c(=O)c-2nc2cc(Cl)ccc21` (centres undefined), the inhibition was 54.6% (active).
As for `COC(=O)C1=C(C)N(Cc2ccccc2C(F)(F)F)C(=NCc2ccc(OC)cc2)NC1c1cccc(C(F)(F)F)c1` (centres undefined), the inhibition was 6.08% (inactive).
Take `COC(=O)C1=C(C)NC(=S)NC1c1ccc(OC)cc1` (centres undefined): the inhibition was 0.64% (inactive).
As to `CC(C)[C@@H](C)/C=C/[C@@H](C)[C@H]1CC[C@@H]2[C@]1(C)CCC1[C@]23C=C[C@]2(C[C@@H](O)CC[C@]12C)N(c1ccc([N+](=O)[O-])cn1)O3` (some centres undefined), the inhibition was 0.39% (inactive).
With `COC(=O)[C@]12C[C@H](CC(=O)NCc3cccc(C(F)(F)F)c3)C(=O)N(Cc3ccc4c(c3)OCO4)C1=C[C@H](COCc1ccccc1)O[C@@H]2C`, the inhibition was 0.9% (inactive).
On to `Cc1cc(C)c(NC(=O)CN2C(=O)NC(Cc3ccccc3)C2=O)c(C)c1` (centres undefined), for which the inhibition is -1.72% (inactive).
For `COCc1cc(N2CCN(C(=O)OC(C)(C)C)C[C@@H]2C)ccc1N1CCN(Cc2ccccc2)[C@H](C)C1`, the inhibition is -5.69% (inactive).
In the case of `COc1ccc(C(=O)NNc2cc(C)nc(NNC(=O)c3ccc(OC)cc3)n2)cc1` it was 19.4% (active); in that of `C[C@H](O)[C@@H]1C(=O)N2CCc3c([nH]c4c(-c5ccc6c(c5)OCO6)cccc34)[C@@H]2C[C@@H]1N(C)C(=O)c1ccco1`, -0.59% (inactive).
As for `Cc1ccc(CNC(=O)COc2ccc3c(c2)CCC3)cc1`, the inhibition is 1.31% (inactive).
In the case of `Cc1c(CC(=O)N2CCN(C(=O)C3COc4ccccc4O3)CC2)c(=O)oc2c(O)c(O)ccc12` (centres undefined), the inhibition was 82.2% (active).
Then `COC(=O)[C@]12C[C@H](CC(=O)NCc3ccccc3)C(=O)N(CCC3=CCCCC3)C1=C[C@H](C(C)(C)C)O[C@@H]2C`, with -4.03% (inactive); and `O=C(C(=O)N1CCC(CNC(=O)c2cccnc2Cl)CC1)c1cccs1`, with 0.67% (inactive).
For the molecule `CCn1c(=S)[nH]c2cc(S(=O)(=O)N3CCOCC3)ccc21`, the inhibition is 1.36% (inactive).
`COc1ccc(S(=O)(=O)Nc2ccc3c(c2)C(=O)N([C@H](C)CO)C[C@H](C)[C@@H](CN(C)C)OCCCC[C@H](C)O3)cc1`: the inhibition was -1.68% (inactive).

Source of the values: PubChem BioAssay AID651800 (The Scripps Research Institute Molecular Screening Center, 2012).
